# SMN2 splice up = qHTS Assay for Enhancers of SMN2 Splice Variant Expression; Potency, µM (top dose mostly 46.1 µM), for the others: at the highest dose activity change, positive = activation, usual class: activators; HEK293 SMN2-luciferase splicing reporter, luminescence, 30-36 h; 210,000 tested, 2.8% active; note: % of control where 0% means no effect; nearly all actives have a fitted effect of over 55% in size
#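 qHTS luciferase splicing reporter: luminescence rises when SMN2 exon 7 is included in transfected HEK293 cells. Compound exposure lasted 30-36 h at 37C, with 4.5 mM final sodium butyrate as control, followed by a ONE-Glo read.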
# FLuc modulator = qHTS profiling assay for firefly luciferase inhibitor/activator using purifed enzyme and Km concentrations of substrates (counterscreen for miR-21 project) | purified FLuc, Km substrates, luminescence inhibition | Potency, µM (series often up to 57.5 µM), for the others: at the top dose activity change, negative = inhibition, actives largely listed as inhibitors | 360,000 tested, 6.9% active;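 note: plate controls were vehicle for no effect and reference inhibitor for full effect; nearly all actives have a fitted effect of over 55% in size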
# Target sequence (P08659 whole entry, looked up): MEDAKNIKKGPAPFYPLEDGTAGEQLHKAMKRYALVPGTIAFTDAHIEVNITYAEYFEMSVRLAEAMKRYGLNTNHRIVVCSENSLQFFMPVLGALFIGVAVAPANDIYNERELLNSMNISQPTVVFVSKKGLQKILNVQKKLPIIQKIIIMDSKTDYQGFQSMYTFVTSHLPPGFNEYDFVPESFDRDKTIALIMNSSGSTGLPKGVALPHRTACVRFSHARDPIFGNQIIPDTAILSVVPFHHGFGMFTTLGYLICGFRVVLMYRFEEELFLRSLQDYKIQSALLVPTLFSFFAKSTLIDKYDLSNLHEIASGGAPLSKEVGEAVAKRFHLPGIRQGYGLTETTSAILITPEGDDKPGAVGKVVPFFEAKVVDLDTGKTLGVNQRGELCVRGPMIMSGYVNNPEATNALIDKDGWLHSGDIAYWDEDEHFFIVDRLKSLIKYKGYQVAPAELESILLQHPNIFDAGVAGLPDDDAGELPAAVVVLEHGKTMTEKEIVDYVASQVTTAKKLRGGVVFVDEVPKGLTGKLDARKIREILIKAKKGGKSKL
#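 Purified P. pyralis luciferase, 10 nM final, with Km-level 10 uM D-luciferin and 10 uM ATP in 50 mM Tris acetate pH 7.5, 10 mM Mg acetate, 0.01% Tween-20, 0.05% BSA; 6-point qHTS titration about 60 µM downward; luminescence read.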
# Rab9 promoter act = qHTS Assay for Rab9 Promoter Activators; Huh7 Rab9 promoter-luciferase reporter, luminescence, 24 h; Potency, µM (doses to about 9.22 µM), for inactives: top-dose activation, negative = inhibition, usual class: activators; 320,000 tested, 2.8% active; AID 485297, 2010; note: % of control where 0% means no effect; nearly all actives have a fitted effect of over 60% in size
#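 Using Huh7 cells stably transfected with Rab9 promoter–luciferase, compounds were incubated 24 h at 37 °C, 5% CO2; luciferase luminescence was read 10 min after reagent addition.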
# Luc counter = Counterscreen for Luciferase (Kinase-Glo TM) Inhibition | AID 1379, 2008 | Potency, µM (titrated, usually from 38.3 µM), without a hit: at the top dose activity change, negative = inhibition, usual class: inhibitors | Kinase-Glo luciferase, ATP luminescence, 8 min | 200,000 tested, 0.28% active | Luciferin 4-monooxygenase (Photuris pensylvanica), Q27757; note: % is set by controls: 0 for no effect and ±100 for the full control effect; nearly all actives have a fitted effect of over 60% in size
#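 Recombinant Kinase-Glo luciferase, 10 uM ATP (linear range), luciferin; imidazole pH 7.2 / KCl / MgCl2 / Tween / BSA buffer; 8 min RT; luminescence.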
# NPC1 prom act = qHTS Assay for NPC1 Promoter Activators; Huh7 NPC1 promoter luciferase reporter, 24 h; 320,000 tested, 2.4% active; Potency, µM (series often up to 9.22 µM), inactives show top-dose activation, usual class: activators; note: % of control where 0% means no effect; nearly all actives have a fitted effect of over 60% in size
#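 Luminescence read-out of NPC1 promoter-driven luciferase in stably transfected Huh7 cells; compounds delivered in DMSO and left 24 h at 37C, 5% CO2, qHTS titration format.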
# ELG1 genotoxic = qHTS screen for small molecules that induce genotoxicity in human embryonic kidney (HEK293T) cells expressing luciferase-tagged ELG1 | HEK293T ELG1-luciferase reporter, luminescence, 16 h | 330,000 tested, 1.3% active | Potency, µM (titrated, usually from 46 µM), inactives show top-dose activity change, positive = activation, usual class: activators | AID 504466, 2011; note: % of control where 0% means no effect; nearly all actives have a fitted effect of over 60% in size
#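 Genotoxic stress is detected as increased luminescence from luciferase-tagged ELG1 in HEK293T cells, measured with ONE-Glo after a 16 hr treatment at 37 °C.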
# * marks the source's active call; other numbers are inactive results; ? = inconclusive; . = no result given; [ ] = dose if it differs, or a comment. Rows were chosen to be rich in hits. Some 7.5% of all compounds tested hit in one or more screens of this group. Calls come from the whole dose curve; as a rule, active = well fitted curve in the direction sought with a large enough effect; inconclusive = small, poorly fitted or top-dose-only effect, or another doubt; inactive = no such curve, though single readings can be large; an effect the other way counts as inactive or inconclusive. Potency is the fitted concentration of half-maximal effect.
SMILES,SMN2 splice up,FLuc modulator,Rab9 promoter act,Luc counter,NPC1 prom act,ELG1 genotoxic
COc1ccc(-c2cc3c(=O)n(CC(=O)N4CCCCC4)ncn3n2)cc1,.,?,18.2%,.,29.9%,12.2%
CCOC(=O)c1cnc2ccc(C(=O)OC)cc2c1Nc1ccc(OCc2ccccc2Cl)cc1,-6.0%,-4.9%,.,.,.,.
CCN(CC)c1ccc(/C=N/Nc2nc3ccccc3[nH]2)cc1,-92.1%,6.01µM*,?,-3.4%,24.1%,?
COc1ccc(/C=C2\SC(=S)N(CC(=O)NC3C=CS(=O)(=O)C3)C2=O)cc1 (centres undefined),.,1.9µM*,0.8%,.,3.2%,2.3%
CCn1cc(-c2cc(C(=O)O)c3ccccc3n2)cn1,2.9%,2.69µM*,13.4%,?,6.5%,-8.9%
CSCCC(NC(=O)c1ccccc1)C(=O)NCCCSc1ccccc1 (centres undefined),.,2.2%,-4.3%,.,-3.0%,-1.3%
Cc1ccc(/C=N/Nc2ncc(Cl)cc2Cl)s1,?,6.01µM*,?,-3.6%,3.55µM*,?
O=C(CCCOc1ccc(Cl)cc1Cl)N1CCc2ccccc2C1,-58.3%,-16.7%,-8.2%,1.8%,-2.6%,1.3%
OC1COC(O)C(O)C1O (centres undefined),.,3.2%,12.7%,.,-1.6%,-9.1%
Cc1ccc(-c2csc(NC(=O)c3ccno3)n2)cc1,-19.8%,21.3µM*,28.1%,3.5%,25.4%,?
O=C(Nc1ccc(Cl)cc1)N1CC=CCC1,-10.2%,16.9µM*,?,1.3%,?,21.9%
Cc1ccc(N=Nc2c(N)[nH]n3c(=O)cc(C)nc23)cc1,19.1%,16.9µM*,-0.5%,-8.2%,2.3%,-5.9%
CNc1nnc(-c2cc3ccccc3oc2=O)s1,12.6µM*,4.78µM*,1.41µM*,?,1.41µM*,18.4µM*
Nc1cccc2c1C(=O)N(C(=O)/C=C/c1ccc(F)cc1)C2=O,-3.1%,10.7µM*,-10.7%,-1.9%,-5.0%,12.2%
O=C(O)c1ccc(N/N=C/c2ccc(-c3ccc(Br)cc3)o2)cc1,.,2.39µM*,18.5%,.,22.3%,?
COc1ccc(CCNC(=O)C2CCN(c3nc4ccccc4nc3C(F)(F)F)CC2)cc1OC,.,1.3%,.,.,.,.
Cc1cccc(C)c1OCC(=O)Nc1ncn[nH]1,-9.2%,-0.8%,1.3%,0.9%,-3.1%,-5.2%
CCOc1ccc(NS(=O)(=O)c2ccc(-c3coc(C)n3)cc2)cc1,.,1.7%,-1.9%,.,-8.0%,-0.2%
Cc1cc(C)n(-c2nc3c(c(=O)[nH]c(=O)n3C)n2CCc2ccccc2)n1,14.1µM*,2.3%,1.3%,-4.6%,1.8%,-3.6%
Cc1c2ccccc2nc2c(F)c(N(C)C)c(F)c(F)c12,?,9.53µM*,?,-1.1%,20.9%,?
C/C(=N\NC(=O)COc1ccccc1F)c1cc2ccccc2o1,?,10.7µM*,?,2.3%,?,?
COc1ccccc1-n1c(C)cc(/C=C2/C(=N)N3C(=NC2=O)SN=C3S(C)(=O)=O)c1C,-13.5%,0.675µM*,?,-1.8%,?,?
Cc1cccc(-n2ncc3c(NNC(=O)c4ccco4)ncnc32)c1,.,?,11.3%,.,1.8%,5.8%
COC(=O)c1sccc1NC(=O)/C=C\c1ccc(Cl)cc1Cl,27.6%,?,3.98µM*,?,?,8.0%
O=C(O/N=C1\CCS(=O)(=O)c2sccc21)c1c(F)cccc1F,-6.1%,4.78µM*,-16.2%,-3.4%,-8.6%,-2.1%
SMILES,SMN2 splice up,FLuc modulator,Rab9 promoter act,Luc counter,NPC1 prom act,ELG1 genotoxic
COc1ccc(Cl)cc1S(=O)(=O)NCc1ccc2c(c1)CCN2C(=O)c1cccc(C)c1,.,2.9%,.,.,.,.
O=C(Cn1c(=O)c2ccccc2n(CC(=O)Nc2ccc(F)cc2F)c1=O)NCCc1ccccc1,-6.0%,-6.6%,.,.,.,.
COC(=O)c1ccc2c(c1)C(=O)/C(=C/c1ccc(C)cc1)O2,11.2µM*,?,?,-3.5%,?,15.2%
Cc1cc(C)c2c(N)c(C(=O)Nc3ccc([N+](=O)[O-])cc3)sc2n1,.,-3.3%,0.794µM*,.,0.501µM*,?
O=C(Nc1ccccc1)c1ccc(C(=O)Nc2ccccc2)nc1,7.3%,-11.9%,2µM*,1.9%,?,?
CCCCCC(=O)c1c(C)[nH]c(C(=O)OCC)c1C,-1.3%,?,6.1%,-2.9%,5.5%,-0.3%
CC(=O)c1cccc(NC(=O)C(=O)c2cn(CC(=O)N3CCCCC3)c3ccccc23)c1,-8.1%,8.49µM*,20.1%,1.8%,7.5%,-3.6%
N/C(=N\N=C\c1ccc(Br)o1)c1nonc1N,.,12µM*,1.26µM*,.,2.51µM*,?
Cc1ccc(N2CS(=O)(=O)/C(=C/N(C)C)C2=O)cc1,12.6µM*,12µM*,1.26µM*,-27.6%,2µM*,?
COc1ccc2nc(NC(=O)CSc3nnc4n3C(C)(C)Cc3ccccc3-4)sc2c1,-5.6%,6.75µM*,8.0%,-3.6%,-3.6%,?
CC1(C)CC(O)C(C(O)c2cccc([N+](=O)[O-])c2)C(C)(C)N1 (centres undefined),0.0%,6.1%,-4.8%,0.4%,-6.7%,-1.7%
CCc1ccc(/C=C2\SC(=S)N(CCC(=O)N3CCN(C)CC3)C2=O)cc1,-39.8%,2.69µM*,-6.4%,-2.4%,-5.7%,-1.4%
COc1ccc(/C(N)=N/OC(=O)Cc2cccs2)cc1OC,23.4%,23.9µM*,5.8%,1.4%,10.7%,12.4%
O=C(CCC1CCCC1)Nc1ccc(Br)cn1,?,-4.3%[2.3 µM],2.24µM*,3.1%,?,20.0%
CC(C)OC(=O)c1ccc(COC(=O)c2cnccn2)cc1,-7.5%,7.57µM*,0.1%,-10.8%,0.6%,2.1%
O=C(CNC(=O)c1ccc(Br)cc1)c1ccc(Br)cc1,.,2.9%,8.3%,.,-1.9%,1.6%
CC1=C(c2ccc(C(C)C)cc2)S(=O)(=O)NC1=NCc1ccccc1C,.,0.0%,.,.,.,.
O=C1OC(c2ccc(F)cc2)=C/C1=C\c1ccc(O)cc1,.,10.7µM*,13.5%,.,7.7%,1.3%
Cc1coc2c1c(C)cc1oc(=O)c(CC(=O)NCCCCCC(=O)O)c(C)c12,.,?,-2.6%,.,-0.5%,2.6%
CCOc1ccc(NC(=O)CCCc2cc(-c3ccc(OCC)cc3)on2)cc1,13.9%,-3.4%,-0.3%,-3.4%,-1.2%,7.1%
COc1ccc2oc(=O)c(-c3csc(Nc4cccc(O)c4)n3)cc2c1,?,1.69µM*,-2.2%,-2.5%,11.0%,-0.1%
Cc1cccc(NC(=O)C(=O)NCC2CCCO2)c1 (centres undefined),.,21.3µM*,0.708µM*,-8.6%,2.51µM*,?
Cc1ccc(C(=O)Nc2nc(-c3ccc(F)cc3)cs2)o1,.,30.1µM*,17.1%,.,13.3%,-0.8%

# Screening results (PubChem)
